Results as given in PubChem BioAssay (Tox21).
Values joined by “and” are separate entries in the source; they are usually repeats but may differ in a detail not shown here. Identical values can stand only once. Records with an inconclusive call do not appear. A call without a number means that no potency is given here. Active and inactive are the calls of the source. Calls come from the whole dose curve.

Each compound was assayed against Acetylcholinesterase (Homo sapiens) (UniProt P22303) (assay: Acetylcholinesterase (AChE) small molecule antagonists: fluorescence cell-based qHTS assay (AID 1347398; note: nearly all actives have a fitted effect of over 50% in size)). Details: SH-SY5Y cells; Potency: AChE activity; outcome: AChE activity; series mostly up to 115 µM.
Sequence of Acetylcholinesterase (Homo sapiens) (P22303 whole entry, looked up): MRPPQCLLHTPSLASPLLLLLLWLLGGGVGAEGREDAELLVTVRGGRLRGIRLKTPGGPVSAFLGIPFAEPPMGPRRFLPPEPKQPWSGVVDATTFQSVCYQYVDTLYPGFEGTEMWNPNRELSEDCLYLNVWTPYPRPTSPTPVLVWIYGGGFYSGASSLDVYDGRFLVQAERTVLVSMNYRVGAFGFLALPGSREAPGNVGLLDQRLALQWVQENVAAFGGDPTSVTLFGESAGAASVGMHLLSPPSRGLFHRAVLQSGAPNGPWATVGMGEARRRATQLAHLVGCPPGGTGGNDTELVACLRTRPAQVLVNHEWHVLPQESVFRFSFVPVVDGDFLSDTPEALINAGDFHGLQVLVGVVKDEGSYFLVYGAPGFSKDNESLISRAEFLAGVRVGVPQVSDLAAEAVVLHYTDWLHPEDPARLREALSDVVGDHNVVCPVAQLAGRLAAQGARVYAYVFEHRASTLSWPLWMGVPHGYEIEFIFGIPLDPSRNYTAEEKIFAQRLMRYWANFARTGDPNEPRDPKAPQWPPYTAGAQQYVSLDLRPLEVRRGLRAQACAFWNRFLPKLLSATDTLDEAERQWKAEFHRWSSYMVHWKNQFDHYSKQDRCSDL
Summary of the method: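 Human SH-SY5Y cells were plated overnight at 37 C, exposed to compound for 30 min at 37 C, 5% CO2, then given acetylthiocholine plus Thiolite Green for 40 min at room temperature; thiocholine fluorescence (Ex/Em 490/520 nm) reports endogenous AChE activity.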
In the case of `CC(CC(C)(C)C)CC(C)(C)CC(C)(C)C` (stereo not given), the Potency is reported as “inactive”.
In the case of `CC(C)=CC1CC(C)CCO1` (stereo not given), the Potency is reported as “inactive”.
With `OC(CCCN1CCCCC1)(c1ccccc1)c1ccccc1` the Potency was “inactive”.
In the case of `c1ccc2cnccc2c1`, the Potency is reported as “inactive”.
`CCCCC/C=C\C/C=C\CCCCCCCC(=O)OC` was tested, and the Potency was “inactive”.
For `COc1ccc(COC(C)=O)cc1`, the Potency was “inactive”.
`CCCC(=O)OCCC(C)C` was tested, and the Potency was “inactive”.
For `CC(=O)CC(=O)Nc1ccc(C)cc1C`, the Potency was “inactive”.
`CN1C(CSCC(F)(F)F)Nc2cc(Cl)c(S(N)(=O)=O)cc2S1(=O)=O` (stereo not given) was tested, and the Potency was “inactive”.
With `CC(C)COC(=O)c1ccccc1` the Potency was “inactive”.
For `Cn1c(=O)c2c(ncn2CC2OCCO2)n(C)c1=O`, the Potency was “inactive”.
In the case of `C[C@H]1C[C@H]2[C@@H]3CCC4=CC(=O)C=C[C@]4(C)[C@H]3C(=O)C[C@]2(C)[C@@]1(O)C(=O)CO`, the Potency is reported as “inactive”.
`CCO[Si](CCCN=C=O)(OCC)OCC` was tested, and the Potency was “inactive”.
For `CC/C=C\C/C=C\C/C=C\CCCCCCCC(=O)OCC`, the Potency was “inactive”.
In the case of `CC(C)CCCC(C)N` (stereo not given), the Potency is reported as “inactive”.
In the case of `CC/C=C(\C)C=O`, the Potency is reported as “inactive”.
For `CC(=O)C1(C)CC2=C(CCCC2(C)C)CC1C` (stereo not given), the Potency was “inactive”.
`CC(C)=CCC1C(=O)N(c2ccccc2)N(c2ccccc2)C1=O` was tested, and the Potency was “inactive”.
With `Cc1coc2ccccc2c1=O` the Potency was “inactive”.
`CCOC(=O)c1ccc(I)cc1` was tested, and the Potency was “inactive”.
`Oc1ccccc1-c1nnco1` was tested, and the Potency was “inactive”.
For `CCCCCCCC/C=C\CCCCCCCC(N)=O`, the Potency was “inactive”.
With `O=C(N[C@@H](Cc1ccccc1)[C@@H](O)C(=O)N1C[C@@H](O)[C@@H](O)C1)c1cc2cc(Cl)ccc2[nH]1` the Potency was “inactive”.
With `CN1C(=O)N(C)C(O)C1O` (stereo not given) the Potency was “inactive”.
With `Cc1cccc(C)c1C` the Potency was “inactive”.
`O=C(CC(C(=O)OC1CCCCC1)S(=O)(=O)O)OC1CCCCC1` (stereo not given) was tested, and the Potency was “inactive”.
`CCC(C)(C)C1CCCCC1OC(C)=O` (stereo not given) was tested, and the Potency was “inactive”.
`CC(=O)[C@H]1CC[C@H]2[C@@H]3C[C@H](C)C4=CC(=O)CC[C@]4(C)[C@H]3[C@@H](O)C[C@]12C` was tested, and the Potency was “inactive”.
`C/C=C/C(=O)CCCC` was tested, and the Potency was “inactive”.
With `c1ccc(Cc2ccccc2)cc1` the Potency was “inactive”.
`C[C@]12CC[C@@H]3c4ccc(O)cc4C[C@@H](CCCCCCCCCS(=O)CCCC(F)(F)C(F)(F)F)[C@H]3[C@@H]1CC[C@@H]2O` (stereo not given in full) was tested, and the Potency was “inactive”.
With `NS(=O)(=O)c1ccc(N2CCCCS2(=O)=O)cc1` the Potency was “inactive”.
`CC(CNC1CCCCC1)OC(=O)c1ccccc1` (stereo not given) was tested, and the Potency was “inactive”.
For `CCc1cc(Cl)c(OC)c(C(=O)NC[C@@H]2CCCN2CC)c1O`, the Potency was “inactive”.
With `CC(C)(O)C(=O)c1ccccc1` the Potency was “inactive”.
For `Clc1nc2ccccc2s1`, the Potency was “inactive”.
`CO[C@@H]1[C@@H](OC(N)=O)[C@@H](O)[C@H](Oc2ccc3c(O)c(NC(=O)c4ccc(O)c(CC=C(C)C)c4)c(=O)oc3c2C)OC1(C)C` was tested, and the Potency was “inactive”.
`CCN=c1cc2oc3cc(NCC)c(C)cc3c(-c3ccccc3C(=O)OCC)c-2cc1C` was tested, and the Potency was “inactive”.
For `CC1(C)OC(=O)NC1=O`, the Potency was “inactive”.
With `CC(C)(C)C(=O)C(=O)O` the Potency was “inactive”.

Each compound was assayed against Acetylcholinesterase (Homo sapiens) (UniProt P22303) (assay: Acetylcholinesterase (AChE) small molecule antagonists: enzyme-based qHTS assay with human liver microsomes (AID 1347399; note: nearly all actives have a fitted effect of over 60% in size; note: potency is the fitted concentration of half-maximal effect)). Details: Potency: qHTS inhibition; outcome: qHTS inhibition; series mostly up to 115 µM.
Summary of the method: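 Recombinant human AChE (50 mU/mL in the enzyme mix) and human liver microsomes (0.25 mg/mL final) were preincubated with compound and NADPH (0.25 mg/mL final) for 30 min at 37 C. Acetylthiocholine/DTNB was then added; thiocholine was read colorimetrically after 10 min at room temperature.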
For `CC(CC(C)(C)C)CC(C)(C)CC(C)(C)C` (stereo not given), the Potency was “inactive”.
In the case of `CC(C)=CC1CC(C)CCO1` (stereo not given), the Potency is reported as “inactive”.
With `OC(CCCN1CCCCC1)(c1ccccc1)c1ccccc1` the Potency was “inactive”.
With `c1ccc2cnccc2c1` the Potency was “inactive”.
`CCCCC/C=C\C/C=C\CCCCCCCC(=O)OC` was tested, and the Potency was “inactive”.
For `COc1ccc(COC(C)=O)cc1`, the Potency was “inactive”.
`CCCC(=O)OCCC(C)C` was tested, and the Potency was “inactive”.
`CC(=O)CC(=O)Nc1ccc(C)cc1C` was tested, and the Potency was “inactive”.
In the case of `CN1C(CSCC(F)(F)F)Nc2cc(Cl)c(S(N)(=O)=O)cc2S1(=O)=O` (stereo not given), the Potency is reported as “inactive”.
In the case of `CC(C)COC(=O)c1ccccc1`, the Potency is reported as “inactive”.
In the case of `Cn1c(=O)c2c(ncn2CC2OCCO2)n(C)c1=O`, the Potency is reported as “inactive”.
In the case of `C[C@H]1C[C@H]2[C@@H]3CCC4=CC(=O)C=C[C@]4(C)[C@H]3C(=O)C[C@]2(C)[C@@]1(O)C(=O)CO`, the Potency is reported as “inactive”.
In the case of `CCO[Si](CCCN=C=O)(OCC)OCC`, the Potency is reported as “inactive”.
With `CC/C=C\C/C=C\C/C=C\CCCCCCCC(=O)OCC` the Potency was “inactive”.
For `CC(C)CCCC(C)N` (stereo not given), the Potency was “inactive”.
`CC/C=C(\C)C=O` was tested, and the Potency was “inactive”.
In the case of `CC(=O)C1(C)CC2=C(CCCC2(C)C)CC1C` (stereo not given), the Potency is reported as “inactive”.
For `CC(C)=CCC1C(=O)N(c2ccccc2)N(c2ccccc2)C1=O`, the Potency was “inactive”.
`Cc1coc2ccccc2c1=O` was tested, and the Potency was “inactive”.
For `CCOC(=O)c1ccc(I)cc1`, the Potency was “inactive”.
For `Oc1ccccc1-c1nnco1`, the Potency was “inactive”.
With `CCCCCCCC/C=C\CCCCCCCC(N)=O` the Potency was “inactive”.
`O=C(N[C@@H](Cc1ccccc1)[C@@H](O)C(=O)N1C[C@@H](O)[C@@H](O)C1)c1cc2cc(Cl)ccc2[nH]1` was tested, and the Potency was “inactive”.
With `CN1C(=O)N(C)C(O)C1O` (stereo not given) the Potency was “inactive”.
With `Cc1cccc(C)c1C` the Potency was “inactive”.
With `O=C(CC(C(=O)OC1CCCCC1)S(=O)(=O)O)OC1CCCCC1` (stereo not given) the Potency was “inactive”.
With `CCC(C)(C)C1CCCCC1OC(C)=O` (stereo not given) the Potency was “inactive”.
For `CC(=O)[C@H]1CC[C@H]2[C@@H]3C[C@H](C)C4=CC(=O)CC[C@]4(C)[C@H]3[C@@H](O)C[C@]12C`, the Potency was “inactive”.
`C/C=C/C(=O)CCCC` was tested, and the Potency was “inactive”.
For `c1ccc(Cc2ccccc2)cc1`, the Potency was “inactive”.
With `C[C@]12CC[C@@H]3c4ccc(O)cc4C[C@@H](CCCCCCCCCS(=O)CCCC(F)(F)C(F)(F)F)[C@H]3[C@@H]1CC[C@@H]2O` (stereo not given in full) the Potency was “inactive”.
In the case of `NS(=O)(=O)c1ccc(N2CCCCS2(=O)=O)cc1`, the Potency is reported as “inactive”.
With `CC(CNC1CCCCC1)OC(=O)c1ccccc1` (stereo not given) the Potency was “inactive”.
`CCc1cc(Cl)c(OC)c(C(=O)NC[C@@H]2CCCN2CC)c1O` was tested, and the Potency was “inactive”.
For `CC(C)(O)C(=O)c1ccccc1`, the Potency was “inactive”.
For `Clc1nc2ccccc2s1`, the Potency was “inactive”.
For `CO[C@@H]1[C@@H](OC(N)=O)[C@@H](O)[C@H](Oc2ccc3c(O)c(NC(=O)c4ccc(O)c(CC=C(C)C)c4)c(=O)oc3c2C)OC1(C)C`, the Potency was “inactive”.
In the case of `CCN=c1cc2oc3cc(NCC)c(C)cc3c(-c3ccccc3C(=O)OCC)c-2cc1C`, the Potency is reported as 79.4 µM (active) and 63.3 µM (active).
For `CC1(C)OC(=O)NC1=O`, the Potency was “inactive”.
For `CC(C)(C)C(=O)C(=O)O`, the Potency was “inactive”.
